# Only some compounds are listed: those with a hit (about 7.9% of all), similar ones and a draw of the others.
# HCV inh: qHTS Assay for Inhibitors of Hepatitis C Virus (HCV); Huh7.5.1 HCVcc-Cre infection, luciferase reporter, 44 h; Potency, µM (top dose mostly 41.8 µM), without a hit: top-dose activity change, negative = inhibition, most hits filed as inhibitors; actives 3.4% (n = 340,000); active = well fitted inhibition curve with a large enough effect; inconclusive = small, poorly fitted or top-dose-only effect, or another doubt; inactive = no such curve, though single readings can be large or run the other way; note: potency is the fitted concentration of half-maximal effect
#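 Antiviral activity was scored by luciferase reporter output from cells infected with HCVcc-Cre (~0.5 moi) in presence of compound, 44 h infection period, cells seeded 1,000/well 4 h prior.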
# MARV entry inh: qHTS for inhibitors of binding or entry into cells for Marburg Virus | actives 1.8% (n = 300,000) | Potency, µM (series often up to 37.8 µM), without a hit: at the highest dose activity change, negative = inhibition, usual class: inhibitors | Marburg virus pseudotyped entry inhibition, cell reporter; calls by dose curve; tested in HEK293 cells; note: potency is the fitted concentration of half-maximal effect
# FMDV antiviral: High Throughput Screening for Foot and Mouth Disease Virus Antivirals; FMDV antiviral cell-based qHTS; Potency, µM (doses to about 57.9 µM), inactives show at the top dose activity change, negative = inhibition, usual class: inhibitors; actives 1.2% (n = 410,000); AID 1159524, 2015; calls by dose curve; tested in HEK293T cells; note: read-out not given here; potency is the fitted concentration of half-maximal effect; nearly all actives have a fitted effect of over 45% in size
# HCMV inh: qHTS Assay for inhibitors of the human cytomegalovirus (HCMV); HFF cells, HCMV-luciferase reporter, 72 h; active compounds read low; activity change, negative = inhibition, % at 57.5 µM; actives 4.5% (n = 410,000); AID 1259415, 2018; in the data active = activity change below about -60%; inconclusive = no clear call, values can overlap the other calls; inactive = above about -39%
#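 Steps: HFFs plated, 16 h 37C; compounds added; HCMV-luciferase added to MOI 1 PFU/cell; 72 h 37C; OneGlo reagent, 5 min room temperature; luminescence read, normalized to controls.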
# LASV entry inh: qHTS for Inhibitors of binding or entry into cells for Lassa Virus | Lassa virus pseudotype entry inhibition, cell reporter | Potency, µM (series often up to 37.9 µM), for inactives: at the top dose activity change, negative = inhibition, hits mostly inhibitors | actives 1.2% (n = 300,000) | AID 540256, 2011; calls by dose curve; tested in HEK293 cells; note: potency is the fitted concentration of half-maximal effect; nearly all actives have a fitted effect of over 50% in size
# Starred values were filed as active, the others as inactive; ? = inconclusive; · = no result shown; [ ] = remark or other dose. % is set by controls: 0 for no effect and ±100 for the full control effect.
SMILES,HCV inh,MARV entry inh,FMDV antiviral,HCMV inh,LASV entry inh
Cc1ccc(CN2CCCC(C(=O)N3CCCC3)C2)cc1 (stereo not drawn),23%,?,0%,-19,?
COc1ccc2nc(C)cc(SCC(=O)N/N=C/c3ccc(O)cc3O)c2c1,13µM*,?,?,-21,?
CC1(C)CCC2=C(O1)c1ccccc1C(=O)C2=O,·,13µM*,?,·,·
COc1ccccc1NC(=O)c1sc2nc(C)c(C(=O)Nc3ccc(C)cc3C)c(-c3ccco3)c2c1N,·,?,-7%,-33,5%[46.1 µM]
CCCCOC(=O)c1ccc(NS(=O)(=O)c2c(C)nc3scc(C)n3c2=O)cc1,·,?,-25%,-28,?
COc1cc(/C=N/Nc2nc(C)nc3c2cnn3-c2ccccc2)ccc1O,11µM*,11µM*,-1%,-34,?
Cc1ccc(NC(=O)c2ccc(CNS(=O)(=O)c3ccc4c(c3)C(C)(C)C(=O)N4C)cc2)cc1C,·,·,35µM*,-22,?
OCc1ccccc1O[C@@H]1O[C@H](CO)[C@@H](O)[C@H](O)[C@H]1O,17%,·,-19%,·,·
CCOc1ccc(-n2c(-c3ccccc3)c[n+]3c2CCC3)cc1,-17%,?,?,-39,?
COc1ccc2c(c1)C[C@@H](C)O[C@]21C(=O)Nc2ccccc21,·,71%[14.2 µM],·,·,·
CCc1nnc(SCC(=O)N(C)c2ccccc2)c2cc3sccc3n12,·,·,?,-67*,-6%[46.1 µM]
COc1cccc2c1C(=O)c1c(O)c3c(c(O)c1C2=O)C[C@](O)(C(C)=O)C[C@H]3O[C@@H]1C[C@@H](N)[C@@H](O)[C@@H](C)O1,8.9µM*,·,-4%,-100*,·
CCc1ccc(-n2cc(-c3ccc(F)cc3)[n+]3c2SCCC3)cc1,?,?,-13%,-87*,?
CN(CC1CCCO1)S(=O)(=O)c1ccc(C(=O)Nc2ccc3c(c2)OCO3)cc1 (stereo not drawn),-13%,4%[46.1 µM],8%,-7,-19%[46.1 µM]
CCOc1ccc(C(=O)O/N=C(\N)c2ccccn2)cc1OCC,13µM*,·,26%,42,·
COC(=O)C(c1ccccc1)(c1cn(C)c2c(C)cccc12)C(Nc1ccccc1)c1ccccc1 (stereo not drawn),·,·,·,-17,·
Cc1[nH]nc2c1C(c1cc(Br)cs1)C(C#N)=C(N)O2 (stereo not drawn),?,?,?,-98*,-2%
Cc1ccc(NS(=O)(=O)c2ccc(C)c(NC(=O)c3ccc(S(=O)(=O)N4CCCCCC4)cc3)c2)c(C)c1,·,·,-18%,-64*,·
Cc1cc2cc(CN(Cc3ccco3)S(=O)(=O)c3c(C)ccc4nsnc34)c(=O)[nH]c2cc1C,?,?,-20%,41,8.2µM*
COc1ccc(OC)c(CCNC(=O)CN2C(=O)COc3ccc(S(=O)(=O)N4CCC(C)CC4)cc32)c1,·,-10%[46.1 µM],-2%,-26,-13%[46.1 µM]
COC(=O)C1CN(C(=O)COc2ccc(Cl)cc2C)c2ccccc2O1 (stereo not drawn),5%,15%[46.1 µM],3%,-61*,19%[46.1 µM]
CCCCCOc1ccc(Cn2c(=O)oc3ccc(C)cc32)cc1OC,·,?,-23%,9,-11%[46.1 µM]
O=C(C[C@@H]1C/C=C/CC[C@H](Cc2ccc(F)cc2)C(=O)OCCNC1=O)N[C@H](CO)Cc1ccccc1,10µM*,·,-27%,-17,·
CCOc1cc(C(=O)NN=C2CCCC2)cc(OCC)c1OCC,-27%,·,-18%,-76*,·
CCN(CC)c1ccc(/C=N/NC(=O)c2cnccn2)cc1,-14%,?,31%,?,?
SMILES,HCV inh,MARV entry inh,FMDV antiviral,HCMV inh,LASV entry inh
CCc1nn(CC(=O)N2CCN(Cc3ccc4c(c3)OCO4)CC2)c(=O)c2cc3occc3n12,?,?,?,-61*,-15%
CS(=O)(=O)c1ccc(Cl)c(NC(=O)CNC(=O)c2ccc3c(c2)OCO3)c1,7%,0%[46.1 µM],9%,-61*,-27%[46.1 µM]
Cc1ccc(Cl)cc1NS(=O)(=O)c1ccccc1,8%,?,43%,-20,?
CCOC(=O)C(=O)N(C)c1c(CC)nc2c(OCc3ccc(Cl)cc3)cccn12,·,·,-2%,-15,·
CSC(=Nc1ccccc1)N=C(SCc1ccccc1)N(C)C,?,?,?,-101*,13µM*
O=C(Cn1c(=O)nc(-c2ccccc2)c2ccccc21)Nc1ccc(Cl)cc1F,·,2%[46.1 µM],-11%,-18,7%[46.1 µM]
COc1ccc(NC(=O)N2CCN(S(=O)(=O)c3ccc4c(ccn4C)c3)CC2)c(OC)c1,·,·,?,-8,0%[46.1 µM]
COc1ccc(N(C)C(=O)c2ccc3nc(-c4ccccc4)c(-c4ccccc4)nc3c2)cc1,11µM*,?,?,8,?
CCCOc1ccc(Cc2c(Cl)nc(SC)nc2OC)cc1,-24%,-4%[46.1 µM],-3%,4,12%
CC(Oc1ccccc1)C(=O)OCc1cc(=O)n2nc(C(C)C)sc2n1 (stereo not drawn),·,·,-17%,-10,7%[46.1 µM]
C[C@H](O)[C@@H]1C(=O)N2CCc3ccc(-c4ccccc4)cc3[C@@H]2C[C@@H]1N(C)C(=O)Nc1cc(Cl)cc(Cl)c1,11µM*,·,-25%,25,·
COc1ccc(Nc2nc(N)c([N+](=O)[O-])c(NC3CCCCC3)n2)cc1,11µM*,?,?,?,?
Cc1nn(Cc2c(F)c(F)c(F)c(F)c2F)c(C)c1NC(=O)c1ccc(COc2ccccc2Cl)o1,16µM*,?,-26%,-66*,?
COc1cccc(NC(=O)c2ccc(CNS(=O)(=O)c3ccc4c(c3)C(C)(C)C(=O)N4C)cc2)c1,·,·,?,-16,?
Cc1ccc(/C=N/NC(=O)c2ccccn2)s1,8%,6.5µM*,-46%,104,?
O=[N+]([O-])c1ccc(-n2nnnc2-c2ccccc2)c([N+](=O)[O-])c1,35µM*,15µM*,32µM*,-98*,?
Cc1ccc(S(=O)(=O)CCSc2ccc(C(F)(F)F)cn2)cc1,2%,·,-15%,27,·
Cc1c(C(=O)NC(C)(C)C)sc2ncnc(NCCN(C)C)c12,·,·,-8%,·,·
CCc1cccc(-n2c(=O)c3cccnc3n2CC(=O)Nc2ccccc2C(=O)OC)c1,·,·,-14%,8,19%[46.1 µM]
COc1cc(O)c2c(=O)c(O)c(-c3ccc(O)c(O)c3)oc2c1,·,·,7%,·,·
CCc1ccc(CCC(=O)Nc2ncc(Cc3ccccc3Cl)s2)o1,?,?,-21%,-61*,?
COc1ccc(-n2c(O)c(C(C)=NCCCn3ccnc3)c(=O)[nH]c2=O)cc1,-2%,?,0%,-66*,?
CCC1C(=NO)C(CC)C(c2ccccc2)NC1c1ccccc1 (stereo not drawn),?,?,?,-101*,?
O=C(Nc1cc(Sc2ccccn2)cc([N+](=O)[O-])c1)c1cccc(F)c1,?,?,32µM*,-67*,?

# Screening data deposited in PubChem BioAssay by National Center for Advancing Translational Sciences (NCATS).
